# Screening results deposited in PubChem BioAssay by National Center for Advancing Translational Sciences (NCATS).
# The list is not random: actives were taken first. Their share in the collection is about 10%.
# aGal spleen mod – inhibits or activates alpha-galactosidase in human spleen homogenate; hit rate 0.008% among 240,000; Potency, µM (series often up to 80 µM), hits mostly inhibitors; P06280; human spleen homogenate, 4MU-alpha-Gal fluorescence, 40 min
#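 Human spleen homogenate (1 ug) as enzyme source, 4-methylumbelliferyl-alpha-D-galactopyranoside 1 mM final, citrate/phosphate pH 5.0 with 0.01% Tween-20. Compounds 40 min at 37C, NaOH/glycine stop; fluorescence Ex 365/Em 440, Hill-fit AC50.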
# GLA inh pH 4.5 – inhibitors of human alpha-galactosidase A at pH 4.5 | AID 1467 | 230,000 tested, under 10 active | activity change, negative = inhibition, % at 105 µM | purified enzyme, 4-MU-alpha-Gal fluorescence, pH 4.5 | P06280
# ALDH1A1 inh – blocks purified human ALDH1A1 activity | P00352 | Purified ALDH1A1, NADH fluorescence, propionaldehyde substrate | Potency, µM (titrated, usually from 75.3 µM), hits mostly inhibitors | hit rate 7.3% among 220,000 | AID 1030; active = well fitted inhibition curve with a large enough effect, not every such curve was filed as active; inconclusive = small, poorly fitted or top-dose-only effect, or another doubt; inactive = no such curve, though single readings can be large or run the other way
# Target sequence (P00352 whole entry, looked up): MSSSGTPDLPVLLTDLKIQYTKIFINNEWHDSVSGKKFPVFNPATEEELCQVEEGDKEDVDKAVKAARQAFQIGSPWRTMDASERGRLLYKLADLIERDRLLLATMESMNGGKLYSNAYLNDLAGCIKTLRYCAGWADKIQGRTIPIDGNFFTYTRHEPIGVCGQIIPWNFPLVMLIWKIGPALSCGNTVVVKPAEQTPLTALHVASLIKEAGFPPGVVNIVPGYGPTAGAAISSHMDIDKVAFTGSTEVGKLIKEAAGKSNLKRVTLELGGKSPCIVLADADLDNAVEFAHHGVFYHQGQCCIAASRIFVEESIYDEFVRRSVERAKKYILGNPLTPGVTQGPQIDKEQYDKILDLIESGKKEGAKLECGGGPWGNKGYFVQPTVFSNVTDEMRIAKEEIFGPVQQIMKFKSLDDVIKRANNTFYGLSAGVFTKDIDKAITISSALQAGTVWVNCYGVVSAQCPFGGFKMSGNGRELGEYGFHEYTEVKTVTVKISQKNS
# PNC assembly inh – inhibitors of perinucleolar compartment assembly. hit rate 3.1% among 140,000. PC3M PTB-GFP, PNC prevalence imaging, 16 h; active compounds read low. activity change (PNC), negative = inhibition, % at 10 µM;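 active = readout at or below -70, meaning at least 70% loss of cells showing the perinucleolar compartment, a nuclear body marking cancer cells; inconclusive = readout between -30 and a set limit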
#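 PC3M cells stably expressing PTB-GFP, 750–1000 cells/well, treated 16 h at 37 °C with compound (23 nl of library stock), in duplicate. After paraformaldehyde fixation and Hoechst stain, imaged at 20x; PNC prevalence scored by image analysis.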
# HPGD block – inhibitors of human 15-hydroxyprostaglandin dehydrogenase (HPGD); P15428; purified HPGD, NADH fluorescence kinetic, PGE2 substrate; Potency, µM, most hits filed as inhibitors; hit rate 4.3% among 150,000; active = well fitted inhibition curve with a large enough effect, not every such curve was filed as active; inconclusive = small, poorly fitted or top-dose-only effect, or another doubt; inactive = no such curve, though single readings can be large or run the other way
#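 20 nM HPGD preincubated 15 min at room temperature with compound in 50 mM Tris-HCl pH 8, 0.01% Tween 20. Started with 1 mM NAD+ and 30 uM prostaglandin E2; NADH fluorescence (360/450 nm) read 5 times over 30-s intervals, last minus first.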
# 12-hLO inh – inhibitors of human 12-lipoxygenase (ALOX12); hit rate 0.12% among 150,000; Potency, µM (highest dose often 57.1 µM), actives largely listed as inhibitors; purified 12-hLO, xylenol orange hydroperoxide absorbance; AID 1452; P18054; note: nearly all actives have a fitted effect of over 55% in size
#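 Purified human 12hLO (150 nM final) was preincubated with compounds for 15 min at room temperature in 25 mM Hepes pH 7.0, 0.01% Triton X-100, then reacted with 40 uM arachidonic acid for 30 min. Hydroperoxide was detected with ferrous iron/xylenol orange.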
# Numbers stand for hits; - = inactive; ? = inconclusive; . = no result shown; [ ] = dose if it differs, or a comment. Unless noted, calls come from the whole dose curve; as a rule, active = well fitted curve in the direction sought with a large enough effect; inconclusive = small, poorly fitted or top-dose-only effect, or another doubt; inactive = no such curve, though single readings can be large; an effect the other way counts as inactive or inconclusive.
SMILES,aGal spleen mod,GLA inh pH 4.5,ALDH1A1 inh,PNC assembly inh,HPGD block,12-hLO inh
CCNS(=O)(=O)c1ccc(NC(=O)c2ccc(Cn3cc([N+](=O)[O-])cn3)o2)cc1,-,-,18.9µM,.,.,.
COc1ccc(NC(=O)CCSCCC(=O)Nc2ccc(OC)cc2OC)c(OC)c1,-,-,-,?,-,-
Cc1ccc(S(=O)(=O)c2c(C)cc(C)nc2N2CCCCC2)cc1,-,-,-,.,.,.
O=C(Nc1nnc(Cc2ccc(Cl)cc2)s1)C1CCCO1 (stereo not drawn),-,-,14µM,.,.,.
COc1cc2c(cc1NC(=O)c1cccc(S(=O)(=O)N(C)C)c1)oc1ccccc12,-,-,?,-107.1,?,-
COCOc1cc(OC)ccc1C(=O)/C=C\c1ccc2c(c1)OCO2,-[17.5 µM],.,-[13.5 µM],.,.,.
O=C(NCCSc1ccccc1)c1ccccc1,-,-,-,-,-,-
COC(=O)NC(CC(C)=O)c1ccc(Cl)cc1 (stereo not drawn),-[17.5 µM],.,-[13.5 µM],.,.,.
CO/N=C(\C)CCN1CCCCc2nc(C)c(C)cc21,-[17.5 µM],.,-[13.5 µM],.,.,.
O=C(O)C(Cc1ccccc1)N1C(=O)/C(=C/C=C/c2ccco2)SC1=S (stereo not drawn),-,-,3.16µM,.,.,.
COc1ccc(C(=O)CNc2ccccc2C#N)cc1,-,-,?,.,.,.
COc1ccccc1N1CCN(/N=C/c2cc([N+](=O)[O-])ccc2Cl)CC1,-,-,22µM,.,.,.
COc1ccc(CN(Cc2cc3cc4c(cc3[nH]c2=O)OCO4)C(=O)NC2CCCCC2)cc1,-,-,?,-97,?,-
Cc1ccc2c(c1)/C(=N/O)CCS2,-,-,-,?,-,-
Cc1cc(SCn2nnc3ccccc3c2=O)nc2ccccc12,-,-,?,-,-,-
Cc1cccc(C)c1OCC(=O)N1CC2(C)CC1CC(C)(C)C2 (stereo not drawn),-,-,-,-,-,-
CS(=O)(=O)N(CC(=O)N1CCCCC1)c1cccc(F)c1,-,-,-,.,.,.
Cn1cnc([N+](=O)[O-])c1Nc1ccc(O)cc1,-,-,25.1µM,-,.,-
CCN(CC)c1ccc2cc(-c3nnc(-c4ccccc4)o3)c(=O)oc2c1,-,-,?,-100,-,-
N#Cc1c(/N=C/c2ccco2)sc2c1CCC2,-,-,-,-,-,-
C=CCn1c(SCC(=O)N2CCc3ccccc3C2)nc2ccccc2c1=O,-,-,12.6µM,-,-,-
Cc1[nH]c2ccccc2c1/C=N/NC(=O)CCC(=O)NCc1ccccc1,-,-,-,.,.,.
COc1ccc2[nH]cc(CCNc3ncncc3-c3ccccc3Cl)c2c1,-,.,-,.,.,.
CCn1c(O)c(C=Nc2ccccc2)sc1=S,-,-,?,.,.,.
Cc1cc(C)nc(N/N=C/c2ccco2)n1,-,-,-,-110,-,-
SMILES,aGal spleen mod,GLA inh pH 4.5,ALDH1A1 inh,PNC assembly inh,HPGD block,12-hLO inh
O=C(O)CCCN1C(=O)/C(=C\c2ccc(-c3nc4ccccc4s3)o2)SC1=S,-,-,.,.,.,.
CCn1nnnc1-c1ccc(OC)c(S(=O)(=O)Nc2ccc(C)c(C)c2)c1,-,-,7.08µM,?,-,-
O=C(NCCCNc1ccc([N+](=O)[O-])cc1)C(F)(F)F,?,-,?,-,20µM,?
CSc1ccccc1C(=O)NCC1CCCO1 (stereo not drawn),-,-,-,-,15.8µM,-
Cc1csc(SCC(=O)NC23CC4CC(CC(C4)C2)C3)n1,-,-,-,-,28µM,-
Cc1ccc(N2CC(C(=O)NCc3ccc4c(c3)OCO4)CC2=O)cc1C (stereo not drawn),-,-,14.1µM,-,-,-
